Only a sample is shown.
aSyn 5UTR act = Activators via SNCA 5'UTR binding, MLPCN. alpha-synuclein 5'UTR reporter, activators screen. activity score, % (tested at 7.5 µM), hits read low. 7.1% of 300,000 active; in the data active = activity score below about -60%
* marks the source's active call; other numbers are inactive results.

SMILES | aSyn 5UTR act
Cc1ccc(C(=O)NCCc2ccccc2)cc1 | 71.1
Cc1cc(-c2nc3ncccc3o2)ccc1NC(=S)NC(=O)c1ccco1 | -67.0*
O=C(O)c1cccc(COc2ccccc2Cl)c1 | 103.3
COc1ccc2c(c1OC)C(=O)N(c1nccs1)C2 | -110.8*
COc1ccc(C(=O)NCC2OCCc3ccccc32)c(O)c1 (stereo not given) | -88.4*
CCOc1cc(CNCCc2ccc(S(N)(=O)=O)cc2)ccc1OCc1ccc(Cl)cc1 | 97.5
COc1ccc2nc(NCc3cccnc3)sc2c1 | -74.6*
O=C(Nc1ccc(N2CCOCC2)c(F)c1)c1cccs1 | -123.4*
COc1ccc(/C=N/N=C2/SCC(=O)N2Cc2ccccc2)cc1 | -170.4*
C/C(=N/NC(=O)c1cnccn1)c1cccs1 | -65.2*
S=C(Nc1nc2c(s1)CCCC2)NC1CC1 | -92.3*
Cc1cc(OCc2nc(-c3cccnc3)no2)c(C)cc1Br | -68.5*
O=C(NCc1cccs1)c1nc(-c2cccs2)no1 | -100.4*
O=C(NCCc1ccccc1)c1ccc(Cl)cc1[N+](=O)[O-] | -166.8*
CCOCC(=O)Nc1cccc(-c2nc3cccnc3s2)c1C | -62.7*
CCc1ccc(N(C(=O)c2csnn2)C(C(=O)NC(C)(C)CC)c2ccccn2)cc1 (stereo not given) | -69.0*
COc1cccc(-c2ccnc3[nH]n(-c4ccccc4)c(=O)c23)c1 | -75.8*
O=Nc1ccc(O)c2ncccc12 | -235.5*
COc1ccc(NC(=O)CCC(=O)Nc2ccc3nc(N4CCOCC4)cc(C)c3c2)c(OC)c1 | -93.8*
CN1CCC(=NNC(=O)C(=O)Nc2ccc(F)cc2)CC1 | -92.5*
Cc1cc(C)c2nc(N3CCCC(C(=O)NCCN4CCOCC4)C3)sc2c1 (stereo not given) | -73.5*
c1cnc(SCCCOc2ccc3ccccc3c2)nc1 | -67.9*
Cc1cc(NC(=S)NC(=O)CC(C)C)ccc1Br | -155.1*
Cc1onc(-c2ccccc2)c1C(=O)O/N=C(\N)c1ccc([N+](=O)[O-])o1 | -136.0*
Cc1cccc(C(=O)Nc2nc3ccc(S(C)(=O)=O)cc3s2)c1 | -281.4*
SMILES | aSyn 5UTR act
O=C(NC(=O)N1CCN(c2ccccc2)CC1)c1ccc(Cl)cc1 | -66.1*
c1ccc(NC2=Nc3ccccc3CS2)cc1 | -201.2*
Cc1c(C(=O)NCc2cccnc2)sc2nc(-c3ccc(F)cc3)cn12 | -144.2*
CC(C)c1ccc(NC(=O)c2ccccc2NC(=O)C2CCCCC2C(=O)O)cc1 (stereo not given) | -120.9*
CC1CCCN(C(=S)Nc2ccc(Nc3ccccc3)cc2)C1 (stereo not given) | -123.2*
COc1ccc(Oc2nccc(-c3ccc(F)cc3)c2C#N)cc1 | -82.1*
O=c1c(-c2ccc(O)cc2)coc2cc(O)cc(O)c12 | -99.2*
CC1CCC(NC(=O)c2ccc(NC(=O)CC3SC(N4CCCC4)=NC3=O)cc2)CC1 (stereo not given) | -129.4*
Cc1[nH]c2ccc(C(=O)N3CCCCC3)cc2c1C | -111.8*
CN(Cc1nc(-c2cccs2)no1)CC(O)c1ccccc1 (stereo not given) | -62.3*
O=c1[nH]c2ccccc2nc1/C=C/c1ccccc1 | -164.6*
S=C(Nc1ccc(Br)cc1)NC1CCCC1 | -123.6*
COc1cc(C)ccc1OCc1cc(C(=O)N2CCC(c3ccc(F)cc3)C2)no1 (stereo not given) | -175.5*
O=C(/C=C/c1cccs1)Nc1ccncc1 | -126.1*
COc1ncccc1-c1nnn(-c2ccc(Cl)c(Cl)c2)n1 | -169.0*
O=C(Nc1ccc(NC(=O)c2cc3ccccc3o2)cc1)c1ccco1 | -94.7*
Cc1cccc(NC(=O)Nc2ccc(F)cc2)n1 | -90.6*
CN1CCN(c2nc(-c3ccc(Cl)s3)cs2)CC1 | -83.6*
Cc1cc(NC(=O)NC(=O)c2ccccc2)no1 | -119.9*
CC1CCN(S(=O)(=O)c2ccc(C(=O)Nc3nnc(-c4ccco4)o3)cc2)CC1 | 61.2
O=C(Nc1ccccc1[N+](=O)[O-])c1ccc(S(=O)(=O)N2CCCC2)cc1 | -131.0*
CCC(Sc1nc2n[nH]c(C)c2c(=N)n1-c1cccc(Cl)c1C)C(=O)N(CC)CC (stereo not given) | 50.8
CCOc1ccc(NCC(=O)N/N=C/C=C/c2ccccc2)cc1 | -84.4*
CCN1CCc2c(sc(NC(=O)c3ccc(S(=O)(=O)N4CCOCC4)cc3)c2C(=O)OC)C1 | -71.4*
O=C(Nc1nc2ccc([N+](=O)[O-])cc2s1)c1ccco1 | -74.1*
SMILES | aSyn 5UTR act
CCCC(NCC(O)COc1ccc(-c2ccccc2)cc1)c1ccccc1 (stereo not given) | 82.8
CCc1nnc(NC(=O)CSc2nc3c(cc2C#N)CCC3)s1 | -159.4*
Cn1cc(Cl)c(-c2nc3ccccc3[nH]2)n1 | -149.4*
Cn1cc(Br)c(C(=O)N/N=C/c2cc3c(cc2Cl)OCO3)n1 | -140.3*
Cc1ccccc1NC(=O)Nc1ccccn1 | -110.7*
Cn1c(SCc2ccccc2)nnc1-c1cnccn1 | -130.6*
COc1cn(-c2ccccc2)nc1C(=O)Nc1ccc(C)cc1 | -90.1*
COc1cc(Cl)c(C)cc1NC(=O)c1ccc2c(c1)OCO2 | -84.2*
CC(=O)c1cccc(N=Nc2c(C)[nH]c3ccccc23)c1 | -150.0*
Cc1nc(C)c(-c2csc(Nc3cccc(O)c3)n2)s1 | -155.7*
COc1ccccc1N1CCN(C2=Nc3cccc4cccc2c34)CC1 | -181.4*
CCOc1cc(CNc2ccc3c(c2)OCCO3)cc(Br)c1OCC(N)=O | -65.5*
CN1CCN(c2nc(-c3cc4ccccc4o3)cs2)CC1 | -142.2*
C/C(=N\Nc1ccc(F)cc1F)c1ccc(N2CCOCC2)cc1 | -95.7*
CCc1ccc(-c2cc(C(=O)Nn3cnnc3)c3ccccc3n2)cc1 | 73.9
CCC(CC)c1nnc(NC(=O)c2ccc3ccccc3n2)s1 | -85.7*
CCC(=O)NC(c1ccc(Cl)cc1Cl)c1ccc2cccnc2c1O (stereo not given) | 75.3
O=[N+]([O-])c1cccc(-c2nnc(-c3ccccc3F)o2)c1 | -161.5*
O=C(NCc1ccc(Cl)cc1Cl)Nc1ccccc1 | -91.4*
CC1=NN(c2nc(-c3ccc(C)cc3)cs2)C(=O)C1N=Nc1ccccc1O (stereo not given) | 63.3
c1ccc(CSc2nnc(-c3cccs3)o2)cc1 | -169.8*
COc1cc(C)ccc1OCc1cc(C(=O)NCCN2CCOCC2)no1 | -123.9*
CCCOc1ccc(-c2csc(N)n2)cc1[N+](=O)[O-] | -81.2*
Cc1ccc2c(CN(C)Cc3ccccc3)cc(=O)oc2c1C | -80.0*
Nc1cccc2c1C(=O)N(C(=O)/C=C/c1cccc(Br)c1)C2=O | -160.3*
SMILES | aSyn 5UTR act
Cc1noc(C)c1CSc1nc2[nH]ncc2c(=O)n1-c1ccccc1 | 50.7
O=C(Nc1ccc(Cl)cc1)c1ccc(OCC2CCCO2)cc1 (stereo not given) | -201.9*
Cc1cc(C)c2c(N)c(C(=O)N/N=C/c3cccs3)sc2n1 | -140.3*
COc1ccc2cc(C(=O)NCCc3ccccc3)[nH]c2c1 | -172.1*
COc1ccc(/C=N/NC(=O)c2ccoc2C)cc1OC | -72.5*
COc1ccc2c(c1)C1=NN(/C(C)=C\C(C)=O)C(c3ccccc3)C1CC2 (stereo not given) | -140.8*
COc1ccc(OCc2cccc(C(=O)Nc3cc(C)on3)c2)cc1 | 66.5
Cc1ccc(NC(=O)OC(C)CNC(=O)Oc2cccc(C)c2)cc1 (stereo not given) | -93.0*
CN1CCN(C(=O)c2ccc(-c3cccs3)s2)CC1 | -97.8*
Clc1ccc(-c2csc(N3CCOCC3)n2)cc1 | -140.3*
CC1CCCN(C(=O)Cn2nnc(-c3ccccc3F)n2)C1 (stereo not given) | -102.6*
CCCS(=O)(=O)c1nc(S(=O)(=O)c2ccc(C)cc2)c(N2CCN(C)CC2)s1 | -69.0*
c1ccc(-c2cnnc(N3CCCCC3)n2)cc1 | -139.6*
COc1ccc(-c2nc3ccccn3c2C=O)cc1 | -109.7*
O=C(N/N=C/c1ccc[nH]1)c1ccc(Cl)cc1 | -121.0*
COCCNC(=O)COc1ccc(Br)cc1Cl | -68.1*
CC(=O)c1ccc(NC(=O)c2cc3nc4c(c(C(F)(F)F)n3n2)CCCC4)cc1 | -75.1*
Cc1ccc(NC(=O)Nc2ccc3c(c2)OCO3)nc1 | -193.1*

Bioassay records from PubChem.
